The values that follow come from PubChem BioAssay (Tox21).

Unmarked numbers belong to inactive results. Results filed as inconclusive are left out. Calls of active or inactive are those of the source. Unless noted, calls come from the whole dose curve; as a rule, active = well fitted curve in the direction sought with a large enough effect in the repeat runs; inconclusive = weak or mixed curves; inactive = no such curve, though single readings can be large; an effect the other way counts as inactive or inconclusive.

The target in assay [1] is Thyrotropin receptor (Homo sapiens) (UniProt P16473). Put plainly: qHTS assay to identify small molecule agonists of the thyroid stimulating hormone receptor (TSHR) signaling pathway (AID 1224843; calls by dose curve; note: nearly all actives have a fitted effect of over 45% in size). Put shortly: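 HEK293 cells stably bearing the thyrotropin receptor were plated at 800 cells/well and challenged with compound (30 min, RT). Accumulated cAMP was quantified via cAMP-d2 competing for cryptate-tagged antibody.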
Sequence of Thyrotropin receptor (Homo sapiens) (P16473 whole entry, looked up): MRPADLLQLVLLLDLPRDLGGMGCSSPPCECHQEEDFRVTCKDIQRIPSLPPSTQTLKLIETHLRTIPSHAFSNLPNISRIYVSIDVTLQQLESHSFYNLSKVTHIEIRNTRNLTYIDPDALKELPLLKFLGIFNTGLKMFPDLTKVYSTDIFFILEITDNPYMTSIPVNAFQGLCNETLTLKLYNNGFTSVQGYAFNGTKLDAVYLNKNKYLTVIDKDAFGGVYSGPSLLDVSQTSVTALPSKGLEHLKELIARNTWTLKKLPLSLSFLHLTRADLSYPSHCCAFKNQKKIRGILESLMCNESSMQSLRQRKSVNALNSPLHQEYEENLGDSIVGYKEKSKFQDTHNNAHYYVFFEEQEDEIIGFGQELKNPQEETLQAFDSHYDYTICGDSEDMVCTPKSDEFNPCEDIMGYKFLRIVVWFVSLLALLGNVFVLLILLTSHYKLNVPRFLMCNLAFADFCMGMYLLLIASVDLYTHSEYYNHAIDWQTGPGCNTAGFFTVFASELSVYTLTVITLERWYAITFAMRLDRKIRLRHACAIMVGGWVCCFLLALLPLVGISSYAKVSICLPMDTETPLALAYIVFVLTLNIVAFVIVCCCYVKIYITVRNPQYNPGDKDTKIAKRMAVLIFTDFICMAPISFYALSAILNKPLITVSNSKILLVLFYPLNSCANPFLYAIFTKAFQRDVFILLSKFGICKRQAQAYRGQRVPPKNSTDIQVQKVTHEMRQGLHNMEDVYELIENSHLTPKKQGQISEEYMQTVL
In general terms: In qHTS, concentration-response curves come from the screen itself.

Assay [2] in a line: qHTS assay to identify small molecule agonists of H2AX (AID 1224845; active = well fitted activation curve with a large enough effect in the signal ratio in the repeat runs, not every such curve was filed as active; the % refers to the signal ratio). Put shortly:
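Phospho-H2AX Ser139 measured by HTRF (ex 320 nm; em 665 and 620 nm) after 24 hr antibody incubation. Compounds, 15 concentrations, 0.76% DMSO, were applied to CHO-K1 cells for 3hr at 37C before lysis.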

Assay [3] can be described thus: qHTS assay to identify small molecule agonists of the hypoxia (HIF-1) signaling pathway (AID 1224846; active = well fitted activation curve with a large enough effect in the signal ratio in the repeat runs, not every such curve was filed as active; the % refers to the signal ratio). Put shortly:
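Hypoxia-pathway activation was scored as increased beta-lactamase from an HRE-controlled reporter in ME-180 cells; plated at 2,000 cells per well with 0.5% dialyzed FBS, they were exposed 17 hrs to compounds and then given CCF4-AM.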

The nature of assay [4]: qHTS assay to identify small molecule antagonists of the estrogen related receptor (ERR) signaling pathway from Tox21 library (AID 1224848). Note: nearly all actives have a fitted effect of over 50% in size. Note: potency is the fitted concentration of half-maximal effect. The essentials:
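Reading was by luminescence 30 min after ONE-Glo addition. Before that, ERR cells at 2,000 per well had rested 6 h at 37 C/5% CO2 and then received pin-tooled compounds in DMSO for 18 h at 37 C.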

The nature of assay [5]: qHTS RealTime-Glo MT Cell Viability Assay in HepG2 cells - 24 hour (AID 1224867). Note: nearly all actives have a fitted effect of over 50% in size. Put shortly: (§1)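 Real-time, nonlytic viability: 600 HepG2 cells/well mixed with NanoLuc enzyme plus prosubstrate; 5 h settle, compound (DMSO) added by pintool; luminescence monitored over 40 h at 37 C.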
The nature of assay [6]: qHTS RealTime-Glo MT Cell Viability Assay in HEK293 cells - 32 hour (AID 1224868). Note: nearly all actives have a fitted effect of over 50% in size. Note: potency is the fitted concentration of half-maximal effect. Put shortly:
(§2)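 Cells + reagent dispensed (600 cells/well, HEK293) → 5 h at 37 C/5% CO2 → 23 nL compound in DMSO pinned → 40 h at 37 C → luminescence read at 0, 8, 16, 24, 32, 40 h.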

The nature of assay [7]: A CellTox Green Cytotoxicity Assay to monitor cytotoxicity in HEK293 cells - 0 hour (AID 1224869). Note: nearly all actives have a fitted effect of over 50% in size. Put shortly: (§3)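 Seeding of HEK293 cells together with cytotoxicity dye preceded a 5 h incubation at 37 C/5% CO2. Test compounds in DMSO were then added and fluorescence monitored across 40 h.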
The nature of assay [8]: qHTS RealTime-Glo MT Cell Viability Assay in HepG2 cells - 40 hour (AID 1224870). Note: nearly all actives have a fitted effect of over 50% in size. Put shortly: (§4)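 Real-time viability: cells seeded at 600 per well together with NanoLuc and cell-permeant prosubstrate, compounds added after 5 h incubation. Luminescence tracked at 0, 8, 16, 24, 32 and 40 h of exposure.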
Assay [9] in a line: A CellTox Green Cytotoxicity Assay to monitor cytotoxicity in HEK293 cells - 40 hour (AID 1224871). Note: nearly all actives have a fitted effect of over 45% in size. Put shortly: as §3
A short description of assay [10]: qHTS RealTime-Glo MT Cell Viability Assay in HEK293 cells - 16 hour (AID 1224872). Note: nearly all actives have a fitted effect of over 50% in size. Note: potency is the fitted concentration of half-maximal effect. The essentials: as §2
Assay [11] in a line: qHTS RealTime-Glo MT Cell Viability Assay in HepG2 cells - 8 hour (AID 1224873). Note: nearly all actives have a fitted effect of over 55% in size. Put shortly: as §4
Assay [12] in a line: qHTS RealTime-Glo MT Cell Viability Assay in HEK293 cells - 40 hour (AID 1224874). Note: nearly all actives have a fitted effect of over 50% in size. Note: potency is the fitted concentration of half-maximal effect. To be noted: RealTime-Glo luminescence; max response: hits give low values. Put shortly:
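Tox21 screen in HEK293 using RealTime-Glo MT chemistry, with cells and reagent co-dispensed. Luminescence proportional to viable cell number was captured at intervals during 40 h compound exposure at 37 C.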

The nature of assay [13]: A CellTox Green Cytotoxicity Assay to monitor cytotoxicity in HepG2 cells - 16 hour (AID 1224876). Note: nearly all actives have a fitted effect of over 45% in size. Put shortly: (§5)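 Nonlytic assay: viable cells exclude the dye, so fluorescence scales with cell death. HepG2 at 600 cells/well, compounds added after 5 h, signal read across 40 h.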
Assay [14] in a line: qHTS RealTime-Glo MT Cell Viability Assay in HepG2 cells - 32 hour (AID 1224877). Note: nearly all actives have a fitted effect of over 55% in size. The essentials: as §1
A short description of assay [15]: A CellTox Green Cytotoxicity Assay to monitor cytotoxicity in HepG2 cells - 24 hour (AID 1224878). Note: nearly all actives have a fitted effect of over 45% in size. The essentials: as §5
Assay [16] can be described thus: A CellTox Green Cytotoxicity Assay to monitor cytotoxicity in HepG2 cells - 40 hour (AID 1224879). Note: nearly all actives have a fitted effect of over 40% in size. Note: potency is the fitted concentration of half-maximal effect. Put shortly:
as §5

Assay [17] can be described thus: qHTS assay to identify small molecule agonists of the hypoxia (HIF-1) signaling pathway - cell viability counter screen (AID 1224844; calls by dose curve; note: nearly all actives have a fitted effect of over 50% in size). The essentials:
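Multiplexed with the HRE beta-lactamase assay, this viability read used CellTiter-Glo luminescence (30 min, RT) on HRE-bla ME-180 cells treated 17 hrs with compounds in 0.5% dialyzed FBS medium.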

Assay [18] can be described thus: qHTS assay to identify small molecule agonists of H2AX - cell viability counter screen (AID 1224847; calls by dose curve;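 note: wild-type CHO-K1 cells; top concentration of the series differs between compounds; nearly all actives have a fitted effect of over 30% in size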). Put shortly:
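After overnight plating of 1000 CHO-K1 cells per well, a 15-concentration compound series was applied for 3 hr at 37C. Luminescence from CellTiter-Glo, read following 30 min at room temperature, reflected cell viability.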

A short description of assay [19]: qHTS assay to identify small molecule agonists of the estrogen related receptor (ERR) signaling pathway from Tox21 library (AID 1224849; calls by dose curve; note: nearly all actives have a fitted effect of over 15% in size). The following applies: ERR reporter cell line, ONE-Glo luciferase, 18 h; at 92.4 µM (top of the series) unless noted. Put shortly: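 Six hours post-seeding at 37 C/5% CO2, ERR cells receive DMSO-solubilised compounds; after 18 h at 37 C, ONE-Glo reagent is applied and luminescence recorded.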

Assay [20] in a line: A CellTox Green Cytotoxicity Assay to monitor cytotoxicity in HEK293 cells - 24 hour (AID 1224875). Note: nearly all actives have a fitted effect of over 45% in size. Put shortly: as §3
% is set by controls: 0 for no effect and ±100 for the full control effect.

`Cc1ccc(/C=N/n2c(-c3ccccc3)csc2=S)cc1`: the Potency entry in assay [1], in assay [2], in assay [4], in assay [5], in [6] and in assay [7] was “inactive” in each case. Further, the Potency result in assay [8], in assay [9], in assay [10], in [11], in [13] and in assay [14] was “inactive” in each case. Moreover, the Potency result in assay [15] and in assay [16] was “inactive” each time. Moreover, in assay [3], the compound was classed as inactive. Also, the max response in [12] was -0.419%.

With `CC(C)CCCC(=O)O`, the Potency result in assay [17], in assay [2], in assay [18], in assay [4], in assay [5] and in assay [6] was “inactive” each time. Besides, the Potency entry in assay [7], in assay [8], in assay [9], in assay [10], in [20] and in assay [13] was “inactive” throughout. Further, the Potency entry in assay [14], in assay [15] and in assay [16] was “inactive” throughout. Besides, the compound was called inactive in assay [3]. Moreover, the activity change, positive = activation in assay [19] is 0.997%. The max response in assay [12] is -12.3%.

In the case of `CC(C)C(=O)O`, the Potency entry in [17], in assay [2], in assay [18], in assay [5], in [6] and in assay [7] was “inactive” each time. Besides, the Potency entry in [8], in assay [9], in [10], in assay [11], in [20] and in [13] was “inactive” throughout. For the same compound, the Potency entry in assay [14], in [15] and in [16] was “inactive” throughout. For the same compound, the result in assay [3] was inactive. Moreover, the max response in assay [12] is 9.49%.

On to `O=C(Nc1ccccc1)Nc1ccccc1`, for which the Potency entry in assay [17], in [2], in assay [4], in assay [5], in assay [7] and in assay [8] was “inactive” throughout. Moreover, the Potency entry in assay [9], in assay [11], in assay [20], in [13], in [14] and in assay [15] was “inactive” throughout. Besides, in assay [16], the Potency entry was “inactive”. For the same compound, in [3], the outcome was inactive. Also, in assay [19], the activity change, positive = activation is 28.3% (active).

Turning to `COC(=O)Nc1nc2ccc(C(=O)c3cccs3)cc2[nH]1`, the Potency result in assay [1], in assay [18], in assay [4], in [5], in [7] and in [8] was “inactive” each time. The Potency entry in [9], in assay [11], in [13], in [14] and in assay [15] was “inactive” throughout. Also, in assay [3], the compound was called inactive. Besides, the activity change, positive = activation in assay [19] is -4.13% [at 42.5 µM]. Further, the Potency was 0.169 µM (active) in assay [6], 0.134 µM (active) in [12] and 0.107 µM (active) in [16].

On to `CCC(=O)Oc1ccc(/C(CC)=C(\CC)c2ccc(OC(=O)CC)cc2)cc1`, for which the Potency entry in assay [1], in [2], in [18], in assay [5], in [7] and in [8] was “inactive” in each case. In addition, the Potency entry in assay [9], in [20], in assay [13], in [14], in assay [15] and in [16] was “inactive” in each case. In addition, the Potency was 27.3 µM (active) in [4], 17.4 µM (active) in [6], 24.5 µM (active) in assay [10] and 17.4 µM (active) in [12]. Also, the activity change, positive = activation in [19] is -47.8%.

`CC(C)OCC1CO1` (stereo not drawn): the Potency result in assay [17], in assay [2], in assay [18], in [4], in [5] and in assay [6] was “inactive” each time. For the same compound, the Potency entry in [7], in assay [8], in [9], in [10], in assay [11] and in assay [20] was “inactive” each time. Besides, the Potency result in assay [13], in assay [14], in [15] and in assay [16] was “inactive” each time. The result in [3] was inactive. The activity change, positive = activation in assay [19] is -0.395%. Also, in [12], the max response was 11.5%.
